Source: PubChem
HT1080-NT tox: kills 2HG-producing HT-1080-NT fibrosarcoma cells. Potency, µM (titrated, usually from 46.1 µM), without a hit: at the top dose activity, negative = less viability, actives largely listed as cytotoxic. actives 1.6% (n = 360,000). HT-1080-NT fibrosarcoma viability, CellTiter-Glo ATP luminescence, 48 h;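 further: NT is the 2HG producing partner of a matched IDH1 knockdown line; 0% = DMSO-treated cells and -100% = media-only wells without cells; nearly all actives have a fitted effect of over 55% in size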
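A 48-hour cytotoxicity screen used HT-1080-NT cells plated 2 hours before compound delivery. ATP-based CellTiter-Glo luminescence measured viability, normalized to DMSO and no-cell controls.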
KB-3-1 cytotox: KB-3-1 parental cell cytotoxicity. KB-3-1 viability, CellTiter-Glo ATP luminescence, 72 h. Potency, µM (series often up to 46.1 µM), usual class: cytotoxic. actives 1.4% (n = 400,000); further: nearly all actives have a fitted effect of over 60% in size
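Cytotoxicity in the drug-sensitive parental line KB-3-1 was scored as loss of CellTiter-Glo luminescence following 72 h incubation with compound. Values come from curve fitting of normalized concentration-response data.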
HT1080 IDH1KD tx: kills HT-1080 cells with IDH1 knockdown | Potency, µM (highest dose often 46.1 µM), without a hit: top-dose activity, negative = toxicity, actives largely listed as cytotoxic | actives 2% (n = 360,000) | HT-1080 IDH1 knockdown viability, ATP luminescence, 48 h | AID 686971;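 further: 0% = DMSO wells and -100% = cell-free medium wells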
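IDH1KD HT-1080 cells, 750/well, RPMI + 5% FBS; compound pinned after 2 h settling; 48 h, 37 °C; CellTiter-Glo luminescence; % activity normalised to DMSO and no-cell wells; curves fitted, classed by r2 and efficacy.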
KB-V1 MDR tox: KB-V1 MDR subline cytotoxicity; actives 3.4% (n = 400,000); AID 1347076; KB-V1 MDR cells viability, CellTiter-Glo, 72 h; Potency, µM (highest dose often 46.1 µM), usual class: cytotoxic; further: nearly all actives have a fitted effect of over 60% in size
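KB-V1, DMEM (no phenol red) + 10% FBS; cpd pin-transferred, titration series; 72 h, 37 degrees C; CellTiter-Glo, luminescence. Data normalized, curve-fit.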
TDP1 cell CPT: DT40-hTDP1 cell growth loss with CPT; chicken DT40 Tdp1-/-;hTDP1 cells + 20 nM CPT, ATP luminescence, 48 h; Potency, µM (doses to about 46.2 µM), without a hit: at the top dose activity change, negative = growth inhibition, usual class: inhibitors; actives 12% (n = 420,000); further: nearly all actives have a fitted effect of over 55% in size
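Chicken DT40 Tdp1-/- cells stably complemented with human TDP1 were seeded at 400 cells/well in medium containing 20 nM camptothecin, exposed to pin-transferred compounds, and grown at 37 °C for at least 48 hr. Viability was read as ATP luminescence.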
DT40 TDP1 no CPT: qHTS for Inhibitors of human tyrosyl-DNA phosphodiesterase 1 (TDP1): qHTS in cells in absence of CPT | DT40 Tdp1-/- hTDP1 cells, no CPT, ATP luminescence, 48 h | Potency, µM (doses to about 46.2 µM), without a hit: top-dose activity change, negative = growth inhibition, usual class: inhibitors | actives 15% (n = 420,000); further: nearly all actives have a fitted effect of over 55% in size
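Growth kinetics read by CellTiter-Glo luminescence after ≥48 hr at 37 °C. Cells: DT40 Tdp1-/- stably carrying human TDP1, 400 per well, compound exposure in the absence of CPT (DMSO vehicle).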
* hit, by the source's call; [ ] = remark or other dose. In the library only some 19% were active in any assay of this set; here they are far more common. The call rests on the fitted dose curve; in most records, active means well fitted curve in the direction sought with a large enough effect; inconclusive means small, poorly fitted or top-dose-only effect, or another doubt; inactive means no such curve, though single readings can be large; an effect the other way counts as inactive or inconclusive. Unless noted, on the % scale 0 is the no-effect control and ±100 the full control effect; potency means the concentration at half of the fitted maximal effect.

CCc1ccc(Nc2n[n+](C)c(-c3ccncc3)s2)cc1 was read as HT1080-NT tox -15.4%, KB-3-1 cytotox inconclusive, HT1080 IDH1KD tx -0.5%, KB-V1 MDR tox inactive, TDP1 cell CPT 16.4µM* and DT40 TDP1 no CPT 25.9µM*.
COc1ccc(Nc2cc(C)nc(NCc3ccccc3)n2)cc1 was read as HT1080-NT tox 18.4µM*, KB-3-1 cytotox inconclusive, HT1080 IDH1KD tx 20.6µM*, KB-V1 MDR tox inconclusive, TDP1 cell CPT 5.17µM* and DT40 TDP1 no CPT 4.61µM*.
COc1ccc(N2C(=O)CS/C2=C\[N+](=O)[O-])cc1 was read as HT1080-NT tox -3.4%, KB-3-1 cytotox inactive, HT1080 IDH1KD tx -14.8%, KB-V1 MDR tox inactive, TDP1 cell CPT inconclusive and DT40 TDP1 no CPT inconclusive.
For O=C(COc1ccccc1-c1ccccc1)N/N=C/c1ccc2ccccc2c1 the results were HT1080-NT tox inconclusive, KB-3-1 cytotox 1.3µM*, HT1080 IDH1KD tx 1.16µM*, KB-V1 MDR tox inconclusive, TDP1 cell CPT 1.16µM* and DT40 TDP1 no CPT 0.92µM*.
`COc1cccc(OC)c1OCCNCC1CSc2ccccc2O1` (stereo not given) gave HT1080-NT tox inconclusive, KB-3-1 cytotox inactive, HT1080 IDH1KD tx inconclusive, KB-V1 MDR tox inconclusive, TDP1 cell CPT 20.6µM* and DT40 TDP1 no CPT 10.3µM*.
CC(C)(C)NC(=O)C(c1ccco1)N(C(=O)c1csnn1)c1ccccc1 (stereo not given) was read as HT1080-NT tox -2.7%, KB-3-1 cytotox inactive, HT1080 IDH1KD tx 9.0%, KB-V1 MDR tox 14.6µM*, TDP1 cell CPT -11.6% and DT40 TDP1 no CPT -18.6%.
For COc1ccc(NC2CCCN(C(=O)c3ccc(C)c(N4CCNC4=O)c3)C2)cc1 (stereo not given) the results were HT1080-NT tox -4.4%, HT1080 IDH1KD tx 5.4%, TDP1 cell CPT -15.3% and DT40 TDP1 no CPT -7.1%.
O=S1(=O)N=C(Oc2ccccc2F)c2ccccc21 was read as KB-3-1 cytotox inactive and KB-V1 MDR tox inactive.
CC(=O)N1c2ccc(S(=O)(=O)NCCC(=O)NC3CCC(C)CC3)cc2CC1C (stereo not given) was read as HT1080-NT tox 6.3%, KB-3-1 cytotox inactive, HT1080 IDH1KD tx 12.2%, KB-V1 MDR tox inactive, TDP1 cell CPT -18.0% and DT40 TDP1 no CPT -8.1%.
Cc1ccccc1S(=O)(=O)Nc1nc2ccccc2nc1Cl was read as HT1080-NT tox -15.9%, KB-3-1 cytotox inactive, HT1080 IDH1KD tx -13.1%, KB-V1 MDR tox inactive, TDP1 cell CPT -18.9% and DT40 TDP1 no CPT -19.8%.
O=C(OCCOc1cccc(Cl)c1)c1ccc2ncsc2c1 was read as HT1080-NT tox 8.9%, KB-3-1 cytotox inactive, HT1080 IDH1KD tx 1.7%, KB-V1 MDR tox inactive, TDP1 cell CPT 4.6% and DT40 TDP1 no CPT 15.7%.
Screening CSCCC(NC(=O)c1ccccc1Cl)C(=O)N1CCN(C(C)=O)CC1 (stereo not given) returned HT1080-NT tox 7.7%, KB-3-1 cytotox inactive, HT1080 IDH1KD tx 9.9%, KB-V1 MDR tox inactive, TDP1 cell CPT -8.7% and DT40 TDP1 no CPT 0.1%.
Screening O=C(NC1CCCCC1)c1ccccc1NC(=O)C1CC(=O)N(c2ccccc2)C1 (stereo not given) returned HT1080-NT tox 5.1%, KB-3-1 cytotox inactive, HT1080 IDH1KD tx -16.9%, KB-V1 MDR tox inactive, TDP1 cell CPT -28.3% and DT40 TDP1 no CPT -11.7%.
For O=C(N/N=C/c1cccs1)[C@H]1C[C@@H]1c1ccccc1 the results were HT1080-NT tox -0.2%, KB-3-1 cytotox inactive, HT1080 IDH1KD tx 1.1%, KB-V1 MDR tox inconclusive, TDP1 cell CPT inconclusive and DT40 TDP1 no CPT inconclusive.
Screening CN(C)S(=O)(=O)c1ccc(Cl)c(C(=O)Nc2nc3ccccc3[nH]2)c1 returned HT1080-NT tox 0.0%, KB-3-1 cytotox inactive, HT1080 IDH1KD tx -4.6%, KB-V1 MDR tox inactive, TDP1 cell CPT -24.4% and DT40 TDP1 no CPT -23.2%.
CCOC(=O)c1ccccc1NC(=O)CSc1ccc(-c2cccnc2)nn1 was read as HT1080-NT tox -5.1%, KB-3-1 cytotox inactive, HT1080 IDH1KD tx -19.3%, KB-V1 MDR tox inactive, TDP1 cell CPT -27.4% and DT40 TDP1 no CPT inconclusive.
Screening CC(=O)Nc1nc2ccc(Br)cc2s1 returned HT1080-NT tox -26.2%, KB-3-1 cytotox inactive, HT1080 IDH1KD tx inconclusive, KB-V1 MDR tox inactive, TDP1 cell CPT 13µM* and DT40 TDP1 no CPT inconclusive.
For N#Cc1c(N2CCN(c3ccc([N+](=O)[O-])cc3)CC2)[n+](=O)c2ccc(Cl)cc2n1[O-] the results were HT1080-NT tox 9.5%, KB-3-1 cytotox inconclusive, HT1080 IDH1KD tx -1.4%, KB-V1 MDR tox inconclusive, TDP1 cell CPT 0.461µM* and DT40 TDP1 no CPT 1.16µM*.
For Cc1ccc(C2=NC(c3ccccc3)=Nc3ccc(Cl)cc3N2)cc1 the results were KB-3-1 cytotox inactive, KB-V1 MDR tox inactive, TDP1 cell CPT inconclusive and DT40 TDP1 no CPT 23.1µM*.
`CCOC(=O)c1ccccc1NC(=O)N(Cc1ccc(C)cc1)Cc1cccn1-c1nnc(N2CCCC2=O)s1` gave TDP1 cell CPT 23.1µM* and DT40 TDP1 no CPT 18.4µM*.
CN(Cc1ccc(F)cc1)C(=O)C(c1ccccc1)c1ccccc1 was read as HT1080-NT tox -0.4%, KB-3-1 cytotox inactive, HT1080 IDH1KD tx -5.1%, KB-V1 MDR tox inactive, TDP1 cell CPT -26.9% and DT40 TDP1 no CPT inconclusive.
`Cc1ccc(S(=O)(=O)N2CCCC2CNC(=O)C(=O)Nc2ccccc2)cc1` (stereo not given) gave HT1080-NT tox -0.4%, KB-3-1 cytotox inactive, HT1080 IDH1KD tx 0.8%, KB-V1 MDR tox inactive, TDP1 cell CPT 29.1µM* and DT40 TDP1 no CPT inconclusive.
CCOc1cc(/C=N/NC(=O)c2ccc(CN3CCOCC3)cc2)ccc1OC was read as HT1080-NT tox 0.4%, KB-3-1 cytotox inactive, HT1080 IDH1KD tx -4.6%, KB-V1 MDR tox inactive, TDP1 cell CPT 3.0% and DT40 TDP1 no CPT -23.6%.
For Cc1cc(NC(=O)c2ccccc2NS(=O)(=O)c2c(C)c(C)cc(C)c2C)no1 the results were HT1080-NT tox -8.7%, KB-3-1 cytotox inactive, HT1080 IDH1KD tx 8.8%[9.24 µM], KB-V1 MDR tox inactive, TDP1 cell CPT inconclusive and DT40 TDP1 no CPT inconclusive.
CC(=O)N1CCN(C(=O)c2ccc(Cl)c(S(=O)(=O)N3CCc4ccccc43)c2)CC1 was read as HT1080-NT tox -5.9%, KB-3-1 cytotox inactive, HT1080 IDH1KD tx 2.8%, KB-V1 MDR tox inactive, TDP1 cell CPT -26.9% and DT40 TDP1 no CPT inconclusive.
COc1cccc(/C=C/c2nc(C#N)c(NCCc3ccccc3)o2)c1 was read as TDP1 cell CPT inconclusive and DT40 TDP1 no CPT 14.6µM*.
